# The list is not random: actives were taken first. Their share in the collection is about 2.4%.
# D2 PAM-1 = Beta-Arrestin HTS for Positive Allosteric Modulators of the Human D2 Dopamine Receptor: Potentiators | D(2) dopamine receptor (Homo sapiens), P14416 | DiscoveRx D2 beta-arrestin cells, luminescence, 90 min; 100% = 57 uM dopamine signal | potentiation, % (test concentration not listed) | 360,000 compounds, 0.23% hits | AID 624464, 2012; in the data active means potentiation above about 50%; inconclusive means mostly about 30% to 49%
#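 D2 cells co-treated with compound plus 50 nM dopamine (EC20) for 90 min at 37 deg C to detect potentiation. Beta-arrestin recruitment was read as enzyme-fragment luminescence after 1 h at ambient temperature. Full response was set by 57 uM dopamine.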
# D2 antag = HTS Assay for Allosteric Antagonists of the Human D2 Dopamine Receptor: Primary Screen for Antagonists; D(2) dopamine receptor (Homo sapiens), P14416; HEK293 TREx D2 cells, calcium flux, dopamine EC80; inhibition, % at 10 µM; 340,000 compounds, 2% hits; in the data active means inhibition above about 30%; inactive means below that, where a call was filed; further: 0% is about no effect
#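 Overnight-induced (tetracycline, 30 C) HEK293 T-REx cells carrying force-coupled D2 receive a no-wash calcium dye, then compound, then EC80 dopamine at 180 s; signals are read kinetically throughout.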
# D2 ag-1 = Beta-Arrestin HTS for Positive Allosteric Modulators of the Human D2 Dopamine Receptor: Agonists | D(2) dopamine receptor (Homo sapiens), P14416 | DiscoveRx PathHunter D2 beta-arrestin, luminescence, 90 min; 100% = 57 uM dopamine signal | activation, % (test concentration not listed) | 360,000 compounds, 0.084% hits | AID 624465, 2012; in the data active means activation above about 40%; inconclusive means between about 15% and that limit
#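 DiscoveRx PathHunter D2 beta-arrestin cells (2,100/well) attached overnight, then compound-stimulated 90 min at 37 C in HBSS/10 mM HEPES/0.1% Tween-20 buffer; beta-galactosidase complementation read by luminescence after 1 h at ambient temperature. Dopamine 57 uM final (EC100) as control.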
# D2 PAM-2 = HTS Assay for Positive Allosteric Modulators of the Human D2 Dopamine Receptor: Primary Screen for Potentiators | potentiation, % at 10 µM | AID 485347, 2010 | 340,000 compounds, 0.34% hits | D(2) dopamine receptor (Homo sapiens), P14416 | HEK293 T-REx D2, calcium flux, EC20 dopamine potentiation;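 active means potentiation over 3 SD above the plate norm, cut at about 30% in these data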; further: 0% is about no effect
#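 Potentiation of an EC20 dopamine calcium response is measured in a force-coupled, tetracycline-inducible Hek293 Trex D2 line. Compound-only kinetic reads over 180 s flag agonists before dopamine addition.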
# D2 ag-2 = HTS Assay for Allosteric Agonists of the Human D2 Dopamine Receptor: Primary Screen for Agonists. D(2) dopamine receptor (Homo sapiens), P14416. HEK293 T-REx D2 cells, calcium flux agonist mode. activation, % at 2 µM. 340,000 compounds, 0.53% hits. AID 485358, 2010;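 active means activation over 3 SD above normal in the single-dose calcium agonist read, cut at about 30% in these data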; further: 0% is about no effect
#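 Agonism is scored from calcium flux in a force-coupled, inducible HEK293 cell line expressing D2, read kinetically for 180 s after compound addition against dopamine controls.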
# D3 arrestin ag = qHTS of D3 Dopamine Receptor Agonist: D3 Dopamine Receptor B-arrestin Agonist Confirmatory Assay. DiscoveRx D3 beta-arrestin cells, luminescence, 90 min. AID 720506, 2013. Potency, µM (titrated, usually from 76.9 µM), for inactives: top-dose activation, usual class: activators. shares compounds with D2 ag-2. 2,300 compounds, 4% hits;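 further: potency means the concentration at half of the fitted maximal effect; 100% = dopamine control response; nearly all actives have a fitted effect of over 70% in size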
# Target sequence (P35462 whole entry, looked up): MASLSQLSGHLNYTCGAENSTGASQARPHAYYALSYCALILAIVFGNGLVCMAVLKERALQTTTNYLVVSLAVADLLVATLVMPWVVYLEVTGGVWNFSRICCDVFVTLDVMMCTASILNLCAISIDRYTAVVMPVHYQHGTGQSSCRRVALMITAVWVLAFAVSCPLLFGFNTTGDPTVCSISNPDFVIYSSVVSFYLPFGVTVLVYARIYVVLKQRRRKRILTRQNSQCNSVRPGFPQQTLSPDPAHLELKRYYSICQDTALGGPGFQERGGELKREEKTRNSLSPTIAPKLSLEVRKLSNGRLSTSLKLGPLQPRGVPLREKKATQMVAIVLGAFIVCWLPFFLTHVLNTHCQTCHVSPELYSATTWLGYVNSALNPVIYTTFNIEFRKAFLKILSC
# D2 ag-3 = qHTS of D3 Dopamine Receptor Agonist: D2 Dopamine Receptor B-arrestin Agonist Counterscreen. Potency, µM (doses to about 76.9 µM), for the others: at the highest dose activation, hits mostly activators. DiscoveRx PathHunter D2 beta-arrestin, luminescence, 90 min; response scale: percent relative to full dopamine signal. 2,300 compounds, 5.9% hits. AID 720507, 2013. shares compounds with D2 ag-2; further: potency means the concentration at half of the fitted maximal effect; % of control where 0% means no effect; nearly all actives have a fitted effect of over 70% in size
# * hit, by the source's call; ? = inconclusive; nt = not tested or not shown. Unless noted, the call rests on the fitted dose curve; in most records, active means well fitted activation curve with a large enough effect; inconclusive means small, poorly fitted or top-dose-only effect; inactive means flat fitted curve, though single readings scatter.
SMILES,D2 PAM-1,D2 antag,D2 ag-1,D2 PAM-2,D2 ag-2,D3 arrestin ag,D2 ag-3
Cc1cccc(N2CCN(Cc3nc(-c4cccc(Cl)c4)oc3C)CC2)n1,-5,9,-4,-14,34*,-4%,12%
CCOc1ccc(NC(=O)CN(C)C(=O)C2CSC3(C)CCC(=O)N23)cc1OCC (centres undefined),0,9,1,-3,0,-2%,-1%
Cc1cc(C)cc(NC(=O)NCCn2nnc3cc(S(=O)(=O)N(C)C)ccc32)c1,nt,nt,nt,8,-1,nt,nt
COc1ccc(-c2noc(CCC(=O)NCCCN3CCC(Cc4ccccc4)CC3)n2)cc1,-40,nt,0,nt,nt,nt,nt
CCc1nc2ccc(C(=O)Nc3cccc(OCC(=O)N(C)C)c3)cn2c1N(C)Cc1ccc(OC)cc1,4,nt,?,nt,nt,nt,nt
Cn1c(=O)c2sccc2n(CC(=O)NCCC2=CCCCC2)c1=O,-17,-10,-2,-2,0,nt,nt
CC(=O)c1ccc(OCC(O)CN2CCN(S(=O)(=O)c3c(C)cc(C)cc3C)CC2)cc1 (centres undefined),-6,0,1,2,1,nt,nt
COc1cccc(C(=O)N(Cc2cccnc2)c2nc3c(OC)ccc(C)c3s2)c1OC,nt,nt,nt,5,1,nt,nt
Cc1ccc(NC(=O)N2CCN(C(=O)c3nsc4ccccc34)CC2)cc1C,nt,nt,nt,-4,0,nt,nt
O=C(O)C1C2C=CC(C2)C1C(=O)NCCc1ccccc1 (centres undefined),15,23,8,-12,53*,0%,0%
Cc1cccc(-c2noc(-c3cc(C(C)C)[nH]n3)n2)c1,nt,nt,nt,-1,0,nt,nt
O=C(c1ccc(F)cc1)C1CCN(Cc2ccccc2F)CC1,-20,nt,-7,nt,nt,nt,nt
Cc1cc(Nc2ccc(Cl)cc2)n2ncnc2n1,-4,-3,-2,5,0,nt,nt
O=C(CCN1CCN(c2ccccc2F)CC1)Nc1ccc2c(c1)OCO2,3,86*,?,-19,80*,?,?
COc1ccc(NC(=O)CSCC(=O)Nc2ccc(S(=O)(=O)N3CCOCC3)cc2)cc1,0,4,2,-4,0,1%,4%
COC(=O)[C@@H](N)Cc1ccc(O)c(O)c1,-6,81*,-8,-21,74*,?,21%
COc1ccc(C(=O)Nc2c(O)ccc3ccccc23)cc1OC,17,nt,0,nt,nt,nt,nt
COc1cccc(Nc2nc(C(N)C3CCCCC3)cs2)n1 (centres undefined),-18,nt,-7,nt,nt,nt,nt
CCc1ccc(OCC(O)CN2CCN(c3ccccn3)CC2)cc1 (centres undefined),6,-4,?,-36,80*,?,?
CC(C)=CCN1CCC(n2nccc2NC(=O)c2ccccc2Cl)CC1,-24,16,-7,-17,0,nt,nt
Cc1nn(Cc2ccccc2)c(C)c1/C=N/NC(=O)CNc1cccc(C(F)(F)F)c1,-10,8,14,2,2,nt,nt
Cc1ccc2c(c1)N(C(=O)N1CCC(C(=O)Nc3cccc(F)c3)CC1)CCO2,nt,nt,nt,4,0,nt,nt
S=C(Nc1ccc(Br)cc1Cl)N1CCN(c2ccccn2)CC1,-16,-6,2,-13,57*,5%,27%
CN(C)S(=O)(=O)c1cc(NC(=O)CN2CCN(c3ccccc3F)CC2)ccc1Cl,5,53*,?,-11,54*,?,?
CCOC(=O)N1CCC(N(CCOC)C(=O)Nc2ccc(Cl)cc2)CC1,-14,-1,-9,0,0,nt,nt
SMILES,D2 PAM-1,D2 antag,D2 ag-1,D2 PAM-2,D2 ag-2,D3 arrestin ag,D2 ag-3
CCOC(=O)c1[nH]c2ccc(F)cc2c1NC(=O)CCN1CCOCC1,-9,2,-5,1,2,nt,nt
CN1c2ccccc2C(C)(C)[C@]12C=Cc1cc(O)ccc1O2,19,-1,-2,-28,0,nt,nt
NCCCn1cnc2ccccc21,-1,3,-5,nt,1,-2%,1%
CC(=O)N1CCN(S(=O)(=O)c2cccc(C(=O)OCC(=O)N(CCC#N)c3ccc(F)cc3)c2)CC1,-4,7,-3,14,0,-8%,-4%
CCCN(CC(=O)Nc1ccc(Cl)cc1Cl)C(=O)/C=C/c1ccco1,-17,17,1,-17,42*,-3%,0%
O=[N+]([O-])c1ccc(NN=Cc2ccccc2O)nc1,-13,nt,-3,nt,nt,nt,nt
CC1CN(CN2C(=O)c3ccccc3C2=O)CC(C)O1 (centres undefined),-7,11,-1,4,-1,nt,nt
COc1ccc2c(Sc3ccccc3)c(C(=O)N3CCC(C)CC3)[nH]c2c1,nt,nt,nt,-7,0,nt,nt
COC(=O)CCC(=O)OC,-33,nt,-6,nt,nt,nt,nt
Clc1ccc(-n2ncc3c(NCc4ccco4)ncnc32)cc1,6,-22,1,-9,-2,4%,3%
c1csc(CNc2ncnc3sccc23)c1,-7,nt,-2,nt,nt,nt,nt
COc1ccccc1NC(=O)N1CCN(c2ccccn2)CC1,4,-30,-4,-10,37*,5%,0%
